Hits are enriched below; roughly 20% of the tested compounds scored in any of these assays.
HCMV inh: human cytomegalovirus inhibition. HFF cells, HCMV-luciferase reporter, 72 h; active compounds read low. activity change, negative = inhibition, % at 57.5 µM. 410,000 compounds, 4.5% hits; in the data active means activity change below about -60%; inconclusive means no clear call, values can overlap the other calls; inactive means above about -39%; further: on the % scale 0 is the no-effect control and ±100 the full control effect
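Two compound doses tested in HFFs infected with HCMV-luciferase, MOI 1 PFU/cell, 72 h at 37C. Lysate luminescence read with OneGlo; data normalized against buffer-only and 10uM Salinomycin inhibitor controls.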
Pf growth 96h: inhibits malaria parasite growth, 96 h; P. falciparum luciferase reporter growth, 96 h; Potency, µM (doses to about 28.7 µM), inactives show at the highest dose activity change, negative = inhibition, actives largely listed as inhibitors; 320,000 compounds, 6.9% hits; AID 504834; further: potency means the concentration at half of the fitted maximal effect; on the % scale 0 is the no-effect control and ±100 the full control effect
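Infected RBCs, 2% Hct / 0.05% parasitemia final; luciferase-reporter P. falciparum; cpd 96 h, 37 C, 5% CO2; luciferase detection reagent; luminescence.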
Pf growth 48h: inhibits P. falciparum growth in the first generation, 48 h; P. falciparum luciferase growth in erythrocytes, 48 h; Potency, µM (doses to about 28.7 µM), without a hit: at the top dose activity change, negative = inhibition, most hits filed as inhibitors; AID 504832; 310,000 compounds, 5.9% hits; further: potency means the concentration at half of the fitted maximal effect; on the % scale 0 is the no-effect control and ±100 the full control effect
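Cell-based growth assay: transgenic P. falciparum expressing firefly luciferase, cultured in red cells within RPMI 1640 containing 0.5% w/v Albumax, 24 mM bicarbonate and gentamycin. A drop in luciferase activity indicates inhibition.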
Cycloheximide cs: counter-screen for Shiga toxin inhibitors: cycloheximide protein synthesis inhibition; cell reporter, cycloheximide protein synthesis inhibition counterscreen; max response, %; 300,000 compounds, 12% hits; AID 2314; in the data active means max response mostly above about 13%, no sharp cut-off; inactive means mostly below about 14%; further: read at 38.3 µM for the half of the compounds with a filed dose; 0% is about no effect
Shiga toxin inh: Shiga toxin inhibition; Vero cells, Shiga toxin protein synthesis inhibition reporter; inhibition, % at 38.7 µM; 290,000 compounds, 9.2% hits; in the data active means inhibition mostly above about 28%, no sharp cut-off; inactive means mostly below about 43%; further: 0% is about no effect
Starred values were filed as active, the others as inactive; ? = inconclusive; . = no result shown; + = active, no number; [ ] = dose if it differs, or a comment. Unless noted, the call rests on the fitted dose curve; in most records, active means well fitted inhibition curve with a large enough effect; inconclusive means small, poorly fitted or top-dose-only effect, or another doubt; inactive means no such curve, though single readings can be large or run the other way.

SMILES	HCMV inh	Pf growth 96h	Pf growth 48h	Cycloheximide cs	Shiga toxin inh
COc1ccccc1NC(=O)N1CCCC(C(=O)Nc2cccc(C)c2C)C1 (stereo not given)	9.9	8.28µM*	-0.1%	9.1	10.8
Cc1ccc(CCC(=O)Nc2ccc(C)c(C)c2)o1	0.0	37.3%	38.3%	18.9*	16.5
COc1ccc(CNC(=O)Cn2nc(C(F)(F)F)cc2C)cc1	10.5	13.1µM*	0.2%	6.7	-8.5
Cc1cccc(N(C)S(=O)(=O)c2c(C(=O)N3CCCCCC3)c(C)n(C)c2C)c1	-7.8	.	.	.	.
COc1ccc(S(=O)(=O)n2nc(-c3ccco3)nc2NCc2ccc(OC)c(OC)c2)cc1	4.9	.	.	.	.
COc1ccc(-c2nnc(NC(=O)c3ccc([N+](=O)[O-])o3)o2)c(OC)c1	-94.0*	11.7µM*	14.7µM*	-1.6	-4.0
CCO[C@@H]1OC(C(=O)N2CCCCCCC2)=C[C@H](c2ccc3c(c2)OCO3)[C@H]1CCCO	-8.9	?	?	4.6	5.1
Cc1cccc(NC(=S)N(CCN(C)C)Cc2cc3cc(C)ccc3[nH]c2=O)c1	-31.7	-6.2%	?	2.3	-11.7
Cc1nc2cc(NC(=O)COc3ccc(C#N)cc3)ccc2n1-c1ccccc1	-21.1	?	-9.2%	8.1	-7.5
Cc1cc(C)n2nc(C(=O)OCC(=O)NNC(=O)c3ccccc3)nc2n1	-60.7*	43.1%	11.2%	.	.
COc1ccc(/C=C/C(=O)NNC(=O)C(C)Oc2ccccc2F)cc1OC (stereo not given)	21.9	.	.	.	.
CC(C)CN1C(=O)NC(NC(=O)c2cccs2)(C(F)(F)F)C1=O (stereo not given)	6.2	15.4%	2.33µM*	-2.5	16.0
CNC(=O)c1c(NC(=O)/C=C/c2ccccc2)sc2c1CCC2	-22.6	.	.	.	.
CCCCNCCOCCOc1ccccc1-c1ccccc1	?	?	10.4µM*	-3.3	15.9
Cc1cccc(OCC(=O)Nc2cc(C)on2)c1	-30.1	?	31.5%	15.7*	+
CC(C)(C)C1CCc2c(sc(NC(=O)c3ccncc3)c2C(=O)Nc2ccccc2Cl)C1 (stereo not given)	-14.3	.	.	.	.
C/C(=N\NC(=O)c1ccncc1)c1ccc(N2CCOCC2)cc1	15.4	-12.6%	-2.8%	.	.
O=[N+]([O-])C(=C1Nc2ccccc2N1)/C(Cl)=C(/Cl)Br	6.0	-2.6%	2.9%	-0.3	-6.2
O=C(CCCc1ccccc1)Nc1ccc(Br)cc1F	.	7.2%	45.5%	55.3*	.
CC(=O)c1c(C)[nH]c(C(=O)Nc2cccnc2)c1C	142.1	.	-29.4%	1.8	-24.2
CCn1nc(C(=O)Nc2cc(Cl)ccc2-n2cncn2)c2ccccc2c1=O	-6.9	?	?	.	.
COC(=O)[C@]12OC[C@]34C([C@@H](O)[C@@H]1O)[C@]1(C)CC(=O)C(O)=C(C)[C@@H]1C[C@H]3OC(=O)[C@H](O)[C@@H]24 (stereo not given in full)	?	1.04µM*	1.04µM*	-11.7	-12.0
Cc1nc2c([nH]c3ccc(Br)cc32)s1	?	?	32.8%	14.9*	22.3*
COc1ccccc1CC(=O)Nc1ccc2c(C)cc(=O)oc2c1	-1.2	-14.7%	9.2%	2.1	12.2
Cc1ccc(NC(=O)CNC(c2ccccc2)c2ccccc2)c(F)c1	-22.9	?	-25.3%	-1.9	1.6
SMILES	HCMV inh	Pf growth 96h	Pf growth 48h	Cycloheximide cs	Shiga toxin inh
CCOC(=O)c1cnc2ccc(OCC)cc2c1NCCN1CCOCC1	-36.6	?	?	-0.9	-4.4
COc1ccc2c(c1)-c1c(ssc1=S)C(C)(C)N2	-88.7*	-7.4%	?	5.6	-3.9
O=C(Nc1sc2c(c1C(=O)O)CCC2)c1cccs1	59.1	-8.4%[5.75 µM]	45.9%	48.2*	114.6*
Cc1ccc(CSc2nnc(SCC(=O)N/N=C/c3c(C)nn(-c4ccccc4)c3C)s2)cc1	-8.8	?	24.6%	76.3*	119.9*
O=C(Nc1ccccc1)c1nc[nH]c1C(=O)NCc1ccccc1	-0.5	?	0.0%	.	.
O=C(NCc1ccco1)C1CCCN1C(=O)Nc1cccc(Cl)c1 (stereo not given)	10.9	-17.8%	48.6%	8.8	-2.7

From PubChem
